A selection: hits, their analogues and other compounds. The true share with any hit is near 7.3%.
SMN2 splice up – qHTS Assay for Enhancers of SMN2 Splice Variant Expression | HEK293 SMN2-luciferase splicing reporter, luminescence, 30-36 h | Potency, µM (titrated, usually from 46.1 µM), hits mostly activators | 2.8% of 210,000 active; also: nearly all actives have a fitted effect of over 55% in size
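qHTS luciferase splicing reporter: luminescence rises when SMN2 exon 7 is included in transfected HEK293 cells. Compound exposure lasted 30-36 h at 37C, with 4.5 mM final sodium butyrate as control, followed by a ONE-Glo read.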
p53 reactivator – qHTS assay for re-activators of p53 using a Luc reporter | H1299 p53-A138V BP100-luciferase reporter, luminescence, 24 h | Potency, µM (titrated, usually from 92.2 µM), most hits filed as activators | 0.063% of 320,000 active | AID 504706, 2011; also: nearly all actives have a fitted effect of over 45% in size
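H1299 (p53-null), stable ts p53-A138V + BP100-Luc; 1000 cells/well, Opti-MEM/10% FBS; cpd 4 pt, 1:5; 24 h, 37 deg C, 5% CO2; detection reagent 10 min RT; luminescence.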
ELG1 genotoxic – qHTS screen for small molecules that induce genotoxicity in human embryonic kidney (HEK293T) cells expressing luciferase-tagged ELG1 | AID 504466, 2011 | Potency, µM (titrated, usually from 46 µM), most hits filed as activators | HEK293T ELG1-luciferase reporter, luminescence, 16 h | 1.3% of 330,000 active; also: nearly all actives have a fitted effect of over 60% in size
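Quantitative HTS format in 1536-well plates. HEK293T ELG1-luciferase reporter cells receive test compound and are incubated 16 hr at 37 °C, 5% CO2; ONE-Glo added, 30 min room temperature, then luminescence read.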
FLuc modulator – qHTS profiling assay for firefly luciferase inhibitor/activator using purifed enzyme and Km concentrations of substrates (counterscreen for miR-21 project); purified FLuc, Km substrates, luminescence inhibition; Potency, µM (doses to about 57.5 µM), usual class: inhibitors; 6.9% of 360,000 active; AID 588342, 2011; also: nearly all actives have a fitted effect of over 55% in size
Target sequence (P08659 whole entry, looked up): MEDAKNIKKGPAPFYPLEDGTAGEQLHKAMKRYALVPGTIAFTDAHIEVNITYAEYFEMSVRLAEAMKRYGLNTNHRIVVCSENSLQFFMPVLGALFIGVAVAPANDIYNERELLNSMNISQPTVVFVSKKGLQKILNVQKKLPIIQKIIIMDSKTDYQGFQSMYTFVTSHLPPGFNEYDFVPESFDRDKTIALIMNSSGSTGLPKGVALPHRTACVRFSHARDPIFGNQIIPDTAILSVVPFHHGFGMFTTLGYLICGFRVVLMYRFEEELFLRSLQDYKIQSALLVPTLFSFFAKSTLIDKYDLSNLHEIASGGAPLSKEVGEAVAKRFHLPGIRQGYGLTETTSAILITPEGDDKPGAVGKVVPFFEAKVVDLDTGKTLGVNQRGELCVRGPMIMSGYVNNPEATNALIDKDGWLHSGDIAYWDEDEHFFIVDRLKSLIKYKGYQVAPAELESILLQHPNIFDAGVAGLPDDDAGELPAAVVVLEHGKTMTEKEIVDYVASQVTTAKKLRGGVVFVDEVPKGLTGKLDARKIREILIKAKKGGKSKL
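Purified P. pyralis luciferase (10nM final) with 10uM D-luciferin and 10uM ATP (Km levels) in 50mM Tris acetate pH 7.5, 10mM Mg acetate, 0.01% Tween-20, 0.05% BSA; qHTS 6-point titration, ~60 µM downward; luminescence read.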
Rab9 promoter act – qHTS Assay for Rab9 Promoter Activators; 2.8% of 320,000 active; Huh7 Rab9 promoter-luciferase reporter, luminescence, 24 h; AID 485297, 2010; Potency, µM (series often up to 9.22 µM), hits mostly activators; also: nearly all actives have a fitted effect of over 60% in size
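Luminescence from Amplite-detected luciferase (10 minutes, ambient) reports Rab9 promoter activation. Before that, stable Rab9-luciferase Huh7 cells (1500/well, reduced-serum OP-MEM I plus 10% FBS) were exposed to compound for 24 hours at 37C.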
NPC1 prom act – qHTS Assay for NPC1 Promoter Activators | Potency, µM (series often up to 9.22 µM), most hits filed as activators | 2.4% of 320,000 active | AID 485313, 2010 | Huh7 NPC1 promoter luciferase reporter, 24 h; also: nearly all actives have a fitted effect of over 60% in size
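Compounds in DMSO were transferred onto Huh7 NPC1-luciferase reporter cells pre-incubated 2 h; after 24 h at 37 °C, Amplite reagent was dispensed and luminescence recorded 10 min later.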
A number is an active result; n = inactive; u = inconclusive; x = no result shown; [ ] = remark or other dose. Calls follow the shape of the dose curve; as a rule, active = well fitted curve in the direction sought with a large enough effect; inconclusive = small, poorly fitted or top-dose-only effect, or another doubt; inactive = no such curve, though single readings can be large; an effect the other way counts as inactive or inconclusive.

SMILES	SMN2 splice up	p53 reactivator	ELG1 genotoxic	FLuc modulator	Rab9 promoter act	NPC1 prom act
O=C(/C=C/Nc1ccc(S(=O)(=O)Nc2ncccn2)cc1)c1ccc2ccccc2c1	x	n	u	u	n	n
CN(C)c1cccc(C(=O)NCC2CCCO2)c1 (centres undefined)	28µM	u	u	n	n	n
Cc1cccc(NC(=O)COc2ccc(Br)cc2/C=N/O)c1	17.8µM	u	u	5.36µM	3.98µM	3.98µM
O=C(Nc1cccc(F)c1F)C1CCN(c2ncccn2)CC1	n	x	x	n	x	x
Cc1ccc(NC(=O)c2c(C)oc3c2C2=NCCN2C=N3)cc1F	x	x	x	n	x	x
COc1ccccc1CNS(=O)(=O)c1ccc2c(c1)NC(=O)C(C)C(=O)N2 (centres undefined)	x	x	x	n	x	x
O=C(CN1CCN(c2ccccn2)CC1)Nc1ccc(OC(F)(F)F)cc1	x	n	n	n	n	n
Cc1cc(C(=O)Nc2ccc(N3CCCCC3)cc2)no1	x	n	u	1.3µM	0.28µM	0.32µM
CC(C)Nc1oc(-c2cccc3ccccc23)nc1C#N	n	n	u	12µM	u	n
COc1ccc(-c2ccc(SCc3ccccn3)nn2)cc1OC	n	n	n	u	n	n
O=C(CSc1nnc(-c2ccc(OC(F)F)cc2)o1)NCc1cccs1	n	n	n	n	n	n
CCOc1ccc(NC(=O)c2ccc(NC(=O)COC(=O)Cc3ccc(OC)cc3)cc2)cc1	11.2µM	n	u	n	2.51µM	3.55µM
Cc1ccc(C(=O)Cn2nnc(-c3cccs3)n2)cc1	x	u	n	5.4µM	3.2µM	u
CCOC(=O)C1=C(O)/C(=C\c2cc(C)n(-c3ccccc3F)c2C)N=C1C	n	n	n	0.601µM	n	n
O=C(Nc1ccc2[nH]ccc2c1)c1ccccc1	x	n	u	3.4µM	1.4µM	0.56µM
Cc1cc(-c2nnc(-c3cccc(Cl)c3)o2)no1	x	n	u	5.36µM	2.51µM	3.55µM
Nc1c(C(=O)Nc2cccc(C(=O)O)c2)sc2nc3c(cc12)CCCC3	x	n	u	0.067µM	1.3µM	u
COc1cccc(-c2nc(N3CCNCC3)c3ccccc3n2)c1	n	x	x	x	x	x
Cc1nc2c(C)cccc2cc1C(=O)N/N=C/c1ccc(C(=O)O)cc1	n	n	n	17µM	n	n
COc1cc(Cl)ccc1OCc1cc(C(=O)NCc2cc(C(C)C)no2)no1	x	n	u	9.5µM	1.3µM	u
Cc1ccc(C(=O)Oc2ccc(N3C(=O)CCC3=O)c(C)c2)cc1	n	n	n	2.7µM	n	n
CC(=O)c1ccc(N2CCN(C(=O)CCCCn3c(=O)[nH]c4ccccc4c3=O)CC2)cc1	x	x	x	n	x	x
O=C(NCc1cccs1)c1ccc(Cn2c(SCc3ccc(F)cc3)nc3cccnc32)cc1	x	x	x	5.4µM	x	x
O=C(Nc1ccc(N2CCCC2)c(Cl)c1)c1cccnc1	15.8µM	u	n	12µM	2.82µM	3.16µM
CCc1ccccc1NC(=O)Cn1nnc(-c2nc(-c3ccc(C)cc3)no2)c1N	x	x	x	n	x	x
SMILES	SMN2 splice up	p53 reactivator	ELG1 genotoxic	FLuc modulator	Rab9 promoter act	NPC1 prom act
Cc1ccc2nc(-c3ccc(SCC(=O)O)nc3)[nH]c2c1	n	u	n	5.4µM	n	n
CCC1CCCCN1C(=O)c1ccc2nc(Cc3ccc(OC)cc3)oc2c1 (centres undefined)	x	n	u	19µM	3.55µM	u
Cc1c(C(=O)OC2CCC(C)CC2)[nH]c2c1C(=O)CCC2 (centres undefined)	2.5µM	x	2.6µM	4.3µM	0.45µM	0.5µM
COc1ccc2cc3cc(C(=O)N4CCCC(C)C4)oc3nc2c1 (centres undefined)	x	u	u	5.4µM	2µM	2.5µM
CNC[C@H](O)c1ccc(OC(=O)C(C)(C)C)c(OC(=O)C(C)(C)C)c1	n	x	x	x	x	x
CS(=O)(=O)Nc1ccc(C(=O)Nc2ccc3ccccc3c2)cc1	x	x	u	2.39µM	0.631µM	u
CCOCc1nnc(NC(=O)c2ccc(OC)cc2)s1	18µM	u	n	n	n	n
Cc1ccc(OCc2csc(N)n2)cc1	13µM	n	u	24µM	4µM	u
CCCc1cc(=O)n(-c2nc3ccccc3s2)[nH]1	x	n	n	u	n	n
Cc1oc(-c2ccc(-c3ccccc3)cc2)nc1CN(C)C1CCOC1 (centres undefined)	x	n	u	9.53µM	u	u
O=C(Nc1sc2c(c1C(=O)N1CCOCC1)CCCCC2)c1cccnc1	n	u	n	n	n	n
Cc1cccc(N/N=C/c2ccc(O)c(O)c2O)c1	x	n	n	u	n	n
Cc1nnc(NC(=O)c2ccc3ccccc3n2)s1	x	u	u	24µM	3.5µM	u
COc1ccc(OC)c(S(=O)(=O)NCc2ccccn2)c1	x	n	n	n	n	n
O=C(C1CC1)N1c2ccccc2Sc2ccccc21	x	n	n	n	n	n
Cc1ccccc1NC(=O)N1c2ccccc2CC1C (centres undefined)	n	n	n	u	n	n
Nc1c(C(=O)Nc2cccc(F)c2)c2ccccn2c1C(=O)c1ccccc1	n	x	x	n	x	x
Cc1ccc(/C=C/C(=O)Nc2ccc(Oc3ccccc3)cc2)o1	n	u	n	6µM	n	n
COc1cc2nc(-c3ccccc3C)oc(=O)c2cc1OC	x	x	n	u	n	n
O=C(CCC(=O)N1CCSc2ccccc21)NCc1ccccc1Cl	n	x	x	n	x	x
CCc1ccc(NC(=O)c2cc3sc(Cl)cc3n2C)cc1	13µM	x	x	5.4µM	x	x
CCC1CCCCN1C(=O)CSc1nnc(-c2ccc3c(c2)OCCO3)o1 (centres undefined)	n	n	n	u	n	n
CC1=NN(C(N)=S)C(=O)C1N=Nc1ccc(C)cc1C (centres undefined)	14µM	u	11µM	4.8µM	u	u
CN(C)/C=C/C(=O)c1cnc(-c2cccc(Cl)c2)s1	14.1µM	n	u	12µM	1.26µM	3.16µM
O=C(Nc1cccc2cccnc12)c1ccc(Cl)cc1	x	n	n	30µM	n	n
SMILES	SMN2 splice up	p53 reactivator	ELG1 genotoxic	FLuc modulator	Rab9 promoter act	NPC1 prom act
O=C(CSc1nnc(-c2ccccc2O)o1)N1CCCCC1	x	n	u	11µM	n	n
COC(=O)c1cc(-c2ccc(NC(C)=O)cc2)nc2ccccc12	n	n	n	12µM	n	n
CCn1c2ccccc2c2nnc(N3CCN(c4ccc(OC)cc4)CC3)nc21	x	x	x	n	x	x
CC(=O)C(Cc1ccc(Cl)nc1)Cc1ccc(Cl)nc1	x	n	n	n	n	n
COc1ccc(OC)c(/C=N/NC(=O)c2ccc(=O)[nH]n2)c1	x	n	n	n	n	n
COc1ccc(NC2CCCN(C(=O)CN3CCOC3=O)C2)cc1 (centres undefined)	x	n	u	10.7µM	u	u
CCC(C)c1ccc(OCC(=O)Nc2ccc(-c3nc4ncccc4o3)cc2)cc1 (centres undefined)	n	x	x	n	x	x
Cc1ccc(C)c(NC(=O)Cn2c(SCC(=O)NCc3ccccc3)nc3ccccc32)c1	x	x	x	n	x	x
Oc1ccc(-c2n[nH]c(=S)n2-c2ccc3c(c2)OCCO3)c(O)c1	n	n	n	u	n	n
CCN(CC)c1ccc(NC(=O)Nc2ccccc2C(F)(F)F)cc1	n	n	n	n	3.2µM	u
COC(=O)C(Cc1ccc(O)cc1)NC(=O)CCc1ccco1 (centres undefined)	x	n	n	n	n	n
Clc1ccccc1-c1nnc(-c2ccccc2Cl)o1	13µM	u	u	8.5µM	2.5µM	4µM
CCOc1cc(/C=C2/C(=N)N3C(=NC2=O)SN=C3S(=O)(=O)C(C)C)ccc1OC(=O)c1ccco1	x	n	n	n	n	n

Assay outcomes as filed in PubChem.
